Assay outcomes from PubChem.
A selection: hits, their analogues and other compounds. The true share with any hit is near 1.1%.
MOR-DOR ag-1 – agonists of human mu-delta opioid receptor heterodimerization; activation, % at 9.3 µM; cells, OPRM1-OPRD1 heterodimerization, luminescence; AID 504326; 0.3% of 340,000 active;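 also: 0% = vehicle-treated cells and 100% = reference agonist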
Target sequence (P35372 whole entry, looked up): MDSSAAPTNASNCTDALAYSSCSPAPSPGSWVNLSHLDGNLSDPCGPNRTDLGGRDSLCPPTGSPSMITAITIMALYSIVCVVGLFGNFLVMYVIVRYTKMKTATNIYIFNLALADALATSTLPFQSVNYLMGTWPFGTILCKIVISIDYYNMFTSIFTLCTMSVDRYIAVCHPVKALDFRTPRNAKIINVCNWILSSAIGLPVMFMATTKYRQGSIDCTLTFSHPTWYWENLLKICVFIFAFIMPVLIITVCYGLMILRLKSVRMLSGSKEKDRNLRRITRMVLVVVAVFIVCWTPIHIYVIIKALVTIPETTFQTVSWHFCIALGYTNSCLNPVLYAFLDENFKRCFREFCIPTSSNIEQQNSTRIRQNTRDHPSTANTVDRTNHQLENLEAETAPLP
Target sequence (P41143 whole entry, looked up): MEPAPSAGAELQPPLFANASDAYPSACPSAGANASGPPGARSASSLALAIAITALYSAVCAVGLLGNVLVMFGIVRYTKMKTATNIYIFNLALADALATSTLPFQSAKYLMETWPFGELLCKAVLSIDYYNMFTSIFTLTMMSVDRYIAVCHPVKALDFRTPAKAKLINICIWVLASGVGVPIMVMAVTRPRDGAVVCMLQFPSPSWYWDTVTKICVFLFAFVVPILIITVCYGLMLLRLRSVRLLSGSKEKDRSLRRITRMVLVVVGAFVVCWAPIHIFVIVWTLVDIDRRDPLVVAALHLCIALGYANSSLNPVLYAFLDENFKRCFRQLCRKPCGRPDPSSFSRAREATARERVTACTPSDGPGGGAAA
HTR5A inv ag – HTR5A inverse agonism, opioid heterodimer counter-screen; inhibition, % at 9.3 µM; HTR5A cell line, luminescence; 0.083% of 340,000 active; AID 504634; in the data active = inhibition mostly above about 23%, no sharp cut-off; inactive = mostly below about 18%;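 also: 0% = cells with DMSO and 100% = no-cell wells with DMSO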
HTR5A ag – HTR5A agonism, opioid heterodimer counter-screen; HTR5A agonist assay, luminescence, cell-based; activation, % at 9.3 µM; 0.61% of 340,000 active; AID 504692; in the data active = activation mostly above about 9.5%, no sharp cut-off; inactive = mostly below about 7.6%;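 also: 0% = cells with vehicle only and 100% = reference agonist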
MOR-DOR inv ag – inverse agonists of human mu-delta opioid receptor heterodimerization; P35372+P41143; cell-based MOR-DOR heterodimer luminescence, inverse agonism; inhibition, % at 9.3 µM; 0.21% of 340,000 active; AID 504357; in the data active = inhibition above about 22%, passing the limit was not always enough;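 also: 0% = cells with DMSO and 100% = wells without cells with DMSO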
MOR-DOR ag-2 – promotes OPRM1-OPRD1 heterodimerization in HTR5A counter-screen | 13% of 800 active | shares compounds with HTR5A ag | AID 504913 | U2OS counter-screen cells, complementation luminescence, 3 h | activation, % at 9.3 µM
HTR5A ag conf – HTR5A (human) agonism, confirmation. HTR5A agonist cell assay, luminescence. shares compounds with HTR5A ag. activation, % at 9.3 µM. 17% of 800 active; in the data active = activation above about 17%;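 also: 0% = cells with vehicle only and 100% = full reference agonist response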
* hit, by the source's call; / = not tested or not shown; ! = not active in a repeat. Rule as the data show it, unless noted: active = activation above about 18%; inactive = the rest.

SMILES	MOR-DOR ag-1	HTR5A inv ag	HTR5A ag	MOR-DOR inv ag	MOR-DOR ag-2	HTR5A ag conf
O=C(CCCCCn1c(SCC(=O)c2ccccc2)nc2ccccc2c1=O)NCc1ccco1	2	-50	21*	-8	59*	29*
O=C(CCSCc1cccc(F)c1)NCCc1ccccc1	-2	-1	0	10	/	/
C/C(CC(=O)Nc1cc(C)ccn1)=N\NC(=O)c1cccc(F)c1	-1	17	1	6	/	/
CC(Sc1nc2ccccc2c(=O)n1CC1CCCO1)C(=O)N(C)c1ccccc1 (stereo not given)	-4	5	2	14	/	/
Cc1cc(C)c(OCCCCNCc2ccccc2)c(Cl)c1	6	-46	19*	-28	12	1
CC(=O)CCc1ccc(OCCCOc2cccc3cccnc23)cc1	2	-19	23*	-11	1	13
Cc1ccc(/C=C/c2nnc(-c3cccs3)o2)cc1	5	13	-6	-33	/	/
O=C(NCCc1cnc[nH]1)Nc1cccc(C(F)(F)F)c1	2	-21	17*	-11	0	12
O=C(CCCCCn1c(=S)[nH]c2cc3c(cc2c1=O)OCO3)N1CCN(c2ccccc2)CC1	1	1	0	-3	/	/
Cc1cc(C)c(S(=O)(=O)N2CCN(C(=O)CCn3nc(C)c(C)c3C)CC2)c(C)c1	0	-47	16*	0	1	1
CCC(C)(C)n1nnnc1C(c1ccccc1OC)N1CCN(C(=O)c2ccco2)CC1 (stereo not given)	-1	-4	2	5	/	/
CC(=O)c1cccc(NC(=O)COc2ccccc2)c1	-1	-36	15*	4	5	13
O=C(O)c1cc(-c2ccco2)nc2ccc(Br)cc12	3	-47	18*!	-13	42*	4
COc1cc(-c2nc3ccc(C)cn3c2Nc2ccc3c(c2)OCCO3)ccc1O	2	-108	43*	-13	3	39*
CC(C)(C)C1CCC(=NNS(=O)(=O)c2ccc(Br)cc2)CC1 (stereo not given)	0	-73	21*	-1	7	4
O=C(NCC1CCCO1)c1ccc(Oc2ccc([N+](=O)[O-])cc2Cl)cc1 (stereo not given)	3	-49	17*	-25	-4	-8
O=C(CCNS(=O)(=O)c1ccccc1C(F)(F)F)NCCCSc1ccccc1	0	-14	-1	1	/	/
CN1C(=O)/C(=C/c2ccc(OCc3ccc(F)cc3)cc2)NC1=S	9	-30	9	-44	/	/
COc1ccc(CNC(=O)CN(CC2CCCO2)C(=O)CNS(=O)(=O)c2ccccc2)cc1 (stereo not given)	-2	-51	17*	12	4	3
N/C(=N\OC(=O)c1ccc(Cl)cc1[N+](=O)[O-])c1ccccn1	11	-2	26*	-54	0	-6
CCN(c1ccccc1)S(=O)(=O)c1ccc(Cl)c(C(=O)NCc2ccco2)c1	6	14	-2	-22	/	/
COc1ccccc1CNC(=S)Nc1ccc2nc(N3CCN(C)CC3)cc(C)c2c1	-2	-199	70*	11	2	70*
CCOC(=O)c1ccc(NC(=O)CSc2nc(N3CCOCC3)nc(N3CCOCC3)n2)cc1	-2	0	1	12	/	/
CN(C)c1ccc(C(=O)NCC2CCCO2)cc1 (stereo not given)	2	16	4	-15	/	/
Cc1cc(C(=O)NCC(=O)Nc2c(C)cccc2C)c(C)o1	-4	-4	2	22	/	/
SMILES	MOR-DOR ag-1	HTR5A inv ag	HTR5A ag	MOR-DOR inv ag	MOR-DOR ag-2	HTR5A ag conf
C/C(=N\NC(=O)CNc1cccc(C)c1)c1ccc(Br)s1	0	-131	25*	2	3	34*
Cc1ccc(-c2nc(NC(=O)c3nn(C)cc3[N+](=O)[O-])sc2C)cc1	0	-3	-1	1	/	/
Cc1ccc(C2=NN(C(=O)CCl)C(c3cccs3)C2)o1 (stereo not given)	9	-41	16*	-48	21*	17*
C(=N\Nc1nc(Nc2ccccc2)nc(Nc2ccccc2)n1)/c1cccnc1	3	8	-4	-14	/	/
CN(C)C(CNC(=O)c1cccs1)c1cccnc1 (stereo not given)	0	-12	2	2	/	/
O=C(COC(=O)CCC(=O)c1cccs1)Nc1cccc(F)c1	0	-43	18*	1	1	6
CCCCC1(Br)C(=O)N(c2ccccc2)N(c2ccccc2)C1=O	-6	-42	16*	23	1	0
